Sa ugtP lethal = kills S. aureus RN4220 lacking UgtP; growth inhibition, % (concentration not given with the values); S. aureus RN4220 ugtP deletion, OD600 growth, 16 h; AID 1259309; hit rate 0.54% among 330,000; in the data active means growth inhibition above about 68%
PfHsp40 yeast = rescue of PfHsp40-mediated yeast toxicity. S. cerevisiae expressing PfHsp40, growth rescue, ATP luminescence. AID 504582. hit rate 0.68% among 340,000. growth rescue, % at 12.5 µM; in the data active means growth rescue above about 28%, passing the limit was not always enough; inconclusive means no clear call, values can overlap the other calls;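 further: yeast W303a lacking pdr1 and pdr3 grown in galactose medium; growth measured after three days at 30 °C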
Sa RN4220 lethal = S. aureus RN4220 growth inhibition | OD600, 16 h | inhibition, % (concentration not given with the values) | hit rate 0.33% among 330,000 | AID 1259311; in the data active means inhibition above about 85%
SSB-PriA inh = inhibitors of Klebsiella pneumoniae PriA binding to SSB C-terminal tail; AlphaScreen SSBct-PriA binding, biotinylated peptide; inhibition, % at 33 µM; hit rate 0.6% among 430,000; AID 1272365; in the data active means inhibition mostly above about 37%, no sharp cut-off; inactive means mostly below about 20%
VHR inh abs = DUSP3 (human) phosphatase inhibition; recombinant VHR phosphatase, pNPP absorbance; inhibition, % at 13.3 µM; hit rate 0.52% among 290,000; in the data active means inhibition above about 50%
Target sequence (P51452 whole entry, looked up): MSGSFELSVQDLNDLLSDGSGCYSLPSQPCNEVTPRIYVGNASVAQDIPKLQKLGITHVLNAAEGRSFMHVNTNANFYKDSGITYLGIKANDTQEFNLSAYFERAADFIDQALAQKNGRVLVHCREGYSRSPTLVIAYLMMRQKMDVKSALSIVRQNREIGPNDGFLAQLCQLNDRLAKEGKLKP
Mtb hypoxia inh = reduces hypoxia-regulated biosensor signal in M. tuberculosis; M. tuberculosis hypoxia-regulated fluorescent reporter, fluorescence; fluorescence inhibition, % (test concentration not listed); hit rate 0.1% among 300,000; in the data active means fluorescence inhibition mostly above about 23%, no sharp cut-off; inactive means mostly below about 17%
Hits are given with their value; . = inactive; ? = inconclusive; / = not tested or not shown; + = active, no number; ! = a repeat was not active. In the library only some 1.8% were active in any assay of this set; here they are far more common.

SMILES | Sa ugtP lethal | PfHsp40 yeast | Sa RN4220 lethal | SSB-PriA inh | VHR inh abs | Mtb hypoxia inh
O=C(CSc1nccn1-c1ccc(F)cc1)Nc1ccccc1C(F)(F)F | / | / | / | . | / | /
COc1ccc(C(=O)NC(=S)Nc2ccc(N3CCOCC3)cc2)cc1Cl | 99 | . | . | . | . | .
O=C(c1ccccc1)c1cc([N+](=O)[O-])ccc1N1CCOCC1 | . | . | . | . | . | .
O=C(Nc1ccc(S(=O)(=O)N2CCOCC2)cc1)c1ccc([N+](=O)[O-])s1 | . | . | . | . | / | 38
O=C(Nc1ccc(F)c(Cl)c1)c1ccc(=O)n(Cc2cccc(F)c2)n1 | / | / | / | . | / | /
Cc1cc(C)cc(Oc2ccccc2C=NO)c1 | 87 | / | . | . | / | /
CCOC(=O)CNC(=O)CNC(=O)c1ccc(OCC(C)C)cc1 | . | . | . | . | 53 | .
C#CCNC(=O)C1=CC(C(C)(C)C)CC(OCc2ccc(CO)cc2)O1 (stereo unspecified) | . | / | . | / | / | .
CC(=O)c1ccc(NC(=S)N2CCN(CCN3C(=O)c4cccc5cccc(c45)C3=O)CC2)cc1 | / | . | / | . | 55 | /
CCCCCCCCCC[n+]1cccc2c3ccccc3ccc21 | 100 | 133 | 100 | . | . | .
O=C(COCc1ccccc1)NC[C@H]1Cc2ccccc2CO1 | / | / | / | . | / | /
CN1CCN(C(c2ccccn2)c2cc(Cl)c3cccnc3c2O)CC1 (stereo unspecified) | . | 401 | . | . | . | .
Cc1nnc(NCc2ccncc2)c2ccccc12 | . | . | . | . | . | .
CC(=O)N1c2ccc(S(=O)(=O)NCCC(=O)NCCc3cccc(C)c3)cc2CC1C (stereo unspecified) | . | 68 | . | . | . | .
C=CCNC(=S)N1CCN(c2cc3c(cc2F)c(=O)c(C(=O)O)cn3CC)CC1 | 99 | . | 98 | . | . | .
COc1ccc(OC)c(Nc2nc(-c3sc(C)nc3C)cs2)c1 | . | . | . | 47 | . | .
CCOC(=O)CNC(=O)C1CN(C(=O)c2ccc3c(c2)OCO3)C1 | / | / | / | . | / | /
Cc1cccc2c(=O)c(C(=O)NCCCN3CCOCC3)c[nH]c12 | . | . | . | . | 53 | .
O=C(NCc1ccc(F)cc1)N(Cc1cccs1)C1CCOCC1 | / | / | / | . | / | /
CN(C)S(=O)(=O)c1cccc(NC(=S)Nc2ccc(Cl)cc2Cl)c1 | . | . | . | . | . | .
COc1ccc(NC(=O)Cc2csc(Nc3cccc(C(F)(F)F)c3)n2)cc1OC | / | / | / | 17 | / | /
CCCOc1ccc(CSCCNC(=S)Nc2ccccc2)cc1 | . | 216 | . | . | . | .
CN=C(Nc1ccc(Br)cc1)SC1CC(=O)N(c2ccc(OC)cc2)C1=O (stereo unspecified) | . | 43 | . | . | . | .
Cc1[nH]c2ccccc2c1SCCNC(=O)C(c1ccccc1)c1ccccc1 | / | / | / | . | / | /
COC1CCC(OC2CC(C3(C)CCC4(CC(O)C(C)C(C(C)/C=C(\C)C(=O)C(C)CC(C)C(=O)O)O4)O3)OC3(OC(C4OC(O)(CO)C(C)CC4C)CC3C)C2C)OC1C (stereo unspecified) | / | 220 | / | . | / | /
SMILES | Sa ugtP lethal | PfHsp40 yeast | Sa RN4220 lethal | SSB-PriA inh | VHR inh abs | Mtb hypoxia inh
COc1cc(CSC)nc(-c2ccccc2)n1 | . | . | . | . | . | .
O=C(Nc1nc(-c2ccccn2)cs1)c1ccc([N+](=O)[O-])cc1 | / | / | / | 102 | / | /
CN(C)S(=O)(=O)c1ccc(C(=O)Nc2nnc(Cc3cccs3)o2)cc1 | / | / | / | 74 | / | /
O=C(Nc1ccc(N2CCCCC2)c(Cl)c1)c1ccc(N2CCOCC2)c([N+](=O)[O-])c1 | . | . | . | . | . | .
COc1ccc(-c2csc(/C(C#N)=C3\C=CC=CN3C)n2)cc1 | / | / | / | 142 | / | /
CC(C)(C)Cc1nnc(C2CCCN(C(=O)C3CC3)C2)o1 (stereo unspecified) | / | / | / | . | / | /
Cc1cccnc1NCc1ccc(O)c2ncccc12 | . | . | . | 57 | . | .
Nc1cncc2c1NCCC2 | / | / | / | . | / | /
Cc1cccc(N2C[C@](O)(c3cccs3)[N+]3=C2CCCCC3)c1C | / | / | / | . | / | /
CCCCCCCC[n+]1cccc2c3ccccc3ccc21 | 101 | . | 100 | . | . | .
CN1CCN(c2cc(-c3cc(O)c4ncccc4c3)ccn2)CC1 | . | . | . | 67 | / | .
CNc1nc(Nc2ccccc2)nc(OCC(F)(F)F)n1 | . | . | . | . | . | .
CC1(C)CCC[C@]2(C)[C@H]3Cc4cc(O)ccc4O[C@]3(C)CC[C@@H]12 | / | 92.6 | / | . | / | /
Cc1[nH]n(-c2cccc3ccccc23)c(=O)c1/C=N/NC(=O)c1cccc([N+](=O)[O-])c1 | / | 83 | / | / | . | /
Cc1ccnc(NC(=O)CCC(=O)N(CC(=O)NCCc2ccccc2)c2ccc(F)cc2)c1 | . | . | . | . | . | .
Cc1cccc[n+]1CCCCCCCCCC[n+]1ccccc1C | . | . | . | . | . | .
Cn1c(C(=O)c2ccccc2[N+](=O)[O-])nc2ccccc21 | . | . | . | 39! | . | .
CS(=O)(=O)c1ccc(C(=O)Nc2nnc(Cc3cccs3)o2)cc1 | / | / | / | 64 | / | /
Nc1nonc1C(=NO)N1CCN(CCO)CC1 | . | / | . | . | / | .
COC(=O)N1CCc2ccc(NC(=O)c3ccccc3SC(F)F)cc2C1 | / | / | / | . | / | /
Cn1cccc1C(=O)NS(=O)(=O)c1ccccc1Cl | . | 86 | . | . | . | .
O=c1c2ccccc2nc2c3ccccc3c(NCc3ccccn3)nn12 | . | . | . | . | 57 | .
O=C(Nc1nc(-c2ccccn2)cs1)c1ccc(I)cc1 | / | / | / | . | / | /
COc1ccc(NC(=O)c2csc(Nc3ccc(OC(F)F)cc3)n2)c(OC)c1 | / | / | / | . | / | /
CC(=O)Nc1ccc(NC(=O)CSc2nccn2Cc2ccc(Cl)cc2)cc1 | . | . | . | . | . | .
SMILES | Sa ugtP lethal | PfHsp40 yeast | Sa RN4220 lethal | SSB-PriA inh | VHR inh abs | Mtb hypoxia inh
CC1(C)CC(=O)C(C2C3=C(CC(C)(C)CC3=O)Oc3c(Br)cc(Br)cc32)=C(O)C1 (stereo unspecified) | . | 55 | . | . | . | .
COc1ccc(C(=O)ON=Cc2ccc(S(=O)c3ccc(Cl)cc3)nc2)cc1 (stereo unspecified) | . | / | . | . | / | /
Cc1nc(-c2ccccc2F)sc1CNC(=O)c1c(-c2ccccc2Cl)noc1C | / | / | / | . | / | /
COc1cccc(OC)c1C(=O)NC(=S)NNC(=O)[C@H]1C[C@@H]1c1ccccc1 | . | . | . | . | . | .
O=C(c1cccs1)N(CCCn1ccnc1)c1nc2c(Cl)cccc2s1 | / | / | / | 77 | / | /
CCS(=O)(=O)c1ccc(CC(=O)Nc2nnc(-c3ccc(F)cc3)o2)cc1 | / | / | / | . | / | /
Cc1ccc(Cn2ccc(=O)c(OCc3ccccc3)c2C)cc1 | . | . | . | . | . | /
C=CCn1c(N)c(C(=O)Nc2ccccc2OC)sc1=S | . | . | . | . | . | .
O=c1cnnc(NN=Cc2c[nH]c3ccccc23)[nH]1 | . | / | . | . | / | .
COc1ccc(Cl)cc1C(=O)Nc1ccc(Nc2ccc(-n3nc(C)cc3C)nn2)cc1 | / | / | / | . | / | /
CN(C(=NS(=O)(=O)c1cccs1)c1ccccc1)c1ccc(O)cc1 | . | / | . | . | / | .
O=C(NCCn1cnc(C2CCCC2)cc1=O)NCc1cccs1 | / | / | / | . | / | /
